Compounds with a hit are over-represented: about 19% of the library has one in this group of screens.
ELG1 repair inh: blocks ELG1-dependent DNA repair in HEK293T cells | HEK293T ELG1-luciferase reporter, luminescence, 16 h; DNA damage induced by 5-fluorouridine | 330,000 compounds, 2.3% hits | Potency, µM (doses to about 46.1 µM), for the others: at the highest dose activity change, negative = inhibition, usual class: inhibitors; note: potency is the fitted concentration of half-maximal effect; nearly all actives have a fitted effect of over 55% in size
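DMSO vehicle served as the neutral condition. Each well held 2,000 cells given 5-fluorouridine plus compound; after 16 hr at 37 °C/5% CO2, ONE-Glo was added and luciferase measured 30 min later.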
IL-1B inflam inh: inhibitors of inflammasome signaling (IL-1 beta secretion) | THP-1 LPS/ATP IL-1B secretion, AlphaLISA, 16 h; hits give low values | activity change, % at 57.5 µM | 360,000 compounds, 4.7% hits; in the data active = activity change below about -50%; inconclusive = mostly about -30% to -49%
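Secreted IL-1B measured by AlphaLISA bead assay after 16 h compound exposure of THP-1 cells; compounds (final up to 57.5 uM) added 1 h before LPS (250 ng/mL) and ATP (1.25 mM) stimulation; lower signal means less secretion.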
HT1080 IDH1KD tx: HT-1080 IDH1 knockdown cell toxicity (counter line); HT-1080 IDH1 knockdown viability, ATP luminescence, 48 h; AID 686971; 360,000 compounds, 2% hits; Potency, µM (top dose mostly 46.1 µM), for the others: top-dose activity, negative = toxicity, usual class: cytotoxic;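 note: potency is the fitted concentration of half-maximal effect; 0% = DMSO wells and -100% = cell-free medium wells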
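After a 2 h attachment period, IDH1KD HT-1080 cells took pin-transferred compound for 48 h at 37 °C; ATP-based luminescence after 10 min room-temperature reagent incubation reported viability.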
HT1080-NT tox: kills 2HG-producing HT-1080-NT fibrosarcoma cells. AID 686970. Potency, µM (doses to about 46.1 µM), inactives show at the top dose activity, negative = less viability, usual class: cytotoxic. HT-1080-NT fibrosarcoma viability, CellTiter-Glo ATP luminescence, 48 h. 360,000 compounds, 1.6% hits;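 note: NT is the 2HG producing partner of a matched IDH1 knockdown line; potency is the fitted concentration of half-maximal effect; 0% = DMSO-treated cells and -100% = media-only wells without cells; nearly all actives have a fitted effect of over 55% in size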
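750 cells/well, RPMI + 5% FBS; 2 h settle, compound pin-transfer, 48 h at 37 degrees C. CellTiter-Glo 10 min RT, luminescence. Normalized to DMSO and media-only wells.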
DT40 TDP1 CPT: growth inhibition of DT40 Tdp1-/-;hTDP1 cells with camptothecin (screen for TDP1 inhibitors). chicken DT40 Tdp1-/-;hTDP1 cells + 20 nM CPT, ATP luminescence, 48 h. Potency, µM (highest dose often 46.2 µM), for inactives: at the highest dose activity change, negative = growth inhibition, most hits filed as inhibitors. 420,000 compounds, 12% hits; note: potency is the fitted concentration of half-maximal effect; nearly all actives have a fitted effect of over 55% in size
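Cell growth measured by CellTiter-Glo luminescence after a minimum 48 h, 37 C compound exposure with 20 nM CPT in Tdp1-knockout DT40 cells stably expressing hTDP1, seeded 400/well; qHTS titration format.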
TDP1 cell noCPT: qHTS for Inhibitors of human tyrosyl-DNA phosphodiesterase 1 (TDP1): qHTS in cells in absence of CPT; Potency, µM (titrated, usually from 46.2 µM), without a hit: at the highest dose activity change, negative = growth inhibition, usual class: inhibitors; 420,000 compounds, 15% hits; DT40 Tdp1-/- hTDP1 cells, no CPT, ATP luminescence, 48 h; note: potency is the fitted concentration of half-maximal effect; nearly all actives have a fitted effect of over 55% in size
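Camptothecin absent (DMSO only). Human TDP1-complemented DT40 knockout cells, 400 cells/well, 37 °C for minimum 48 hr; ATP measured via CellTiter-Glo, 30 min dark incubation, luminescence.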
* = called active by the depositor. Unless noted, calls come from the whole dose curve; as a rule, active = well fitted curve in the direction sought with a large enough effect; inconclusive = small, poorly fitted or top-dose-only effect, or another doubt; inactive = no such curve, though single readings can be large; an effect the other way counts as inactive or inconclusive. Unless noted, % is set by controls: 0 for no effect and ±100 for the full control effect.

Results for COc1ccc(Nc2nc(N3CCCC3)nc3ccccc23)c(OC)c1 ?
ELG1 repair inh: inconclusive; IL-1B inflam inh: -99*; HT1080 IDH1KD tx: 11µM*; HT1080-NT tox: inconclusive; DT40 TDP1 CPT: inconclusive; TDP1 cell noCPT: inconclusive

How did CCCCC[C@@H]1CCCCC[C@@H](O)C[C@H](O)[C@H](O)/C=C/C(=O)O1 do in these assays?
IL-1B inflam inh: 13; HT1080 IDH1KD tx: 8%; HT1080-NT tox: 1%; DT40 TDP1 CPT: inconclusive; TDP1 cell noCPT: inconclusive

Results for CN1CC(C(=O)c2ccc(Cl)cc2)C(c2ccc(N(C)C)cc2)C1 (centres undefined) ?
ELG1 repair inh: 8%; IL-1B inflam inh: inconclusive; HT1080 IDH1KD tx: -1%; HT1080-NT tox: 0%; DT40 TDP1 CPT: 21µM*; TDP1 cell noCPT: inconclusive

What do the screens show for `COc1ccc(NS(=O)(=O)c2cc(NC(=O)COc3ccccc3)ccc2N2CCOCC2)cc1`?
ELG1 repair inh: inconclusive; IL-1B inflam inh: -18; HT1080 IDH1KD tx: -3%; HT1080-NT tox: 3%; DT40 TDP1 CPT: inconclusive; TDP1 cell noCPT: inconclusive

Results for O=S(=O)(NCC(c1cccnc1)N1CCN(c2ccc(F)cc2)CC1)c1ccccc1 (centres undefined) ?
IL-1B inflam inh: 9; HT1080 IDH1KD tx: -6%; HT1080-NT tox: 3%; DT40 TDP1 CPT: 12µM*; TDP1 cell noCPT: 21µM*

How did Cn1c(O)c(/C=C2\C=Nc3ccc(Br)cc32)c(=O)n(C)c1=O do in these assays?
ELG1 repair inh: 24%; IL-1B inflam inh: 20; HT1080 IDH1KD tx: -14%; HT1080-NT tox: -14%; DT40 TDP1 CPT: -18%; TDP1 cell noCPT: -2%

What do the screens show for `COc1ccc(NC(=S)Nc2ncccc2C)c(OC)c1`?
ELG1 repair inh: inconclusive; IL-1B inflam inh: -78*; HT1080 IDH1KD tx: 10µM*; HT1080-NT tox: 7.1µM*; DT40 TDP1 CPT: -25%; TDP1 cell noCPT: inconclusive

Results for CN(C)C(=O)CCSC(SCCC(=O)O)c1cccc(/C=C/c2ccc3ccc(Cl)cc3n2)c1 (centres undefined) ?
DT40 TDP1 CPT: inconclusive; TDP1 cell noCPT: 17µM*

What do the screens show for `COc1cccc(C(c2nnnn2Cc2ccccc2)N2CCC(n3c(=O)[nH]c4ccccc43)CC2)c1OC` (centres undefined)?
IL-1B inflam inh: 0; HT1080 IDH1KD tx: inconclusive; HT1080-NT tox: 21µM*; DT40 TDP1 CPT: 2.6µM*; TDP1 cell noCPT: 3.3µM*

Results for N#CC(c1ccc(Cl)nn1)c1c(F)cccc1Cl (centres undefined) ?
ELG1 repair inh: -11%; IL-1B inflam inh: -15; HT1080 IDH1KD tx: -7%; HT1080-NT tox: -13%; DT40 TDP1 CPT: 7%; TDP1 cell noCPT: inconclusive

How did Cc1ccc(N2C(=O)NC(=O)/C(=C/c3cnn(-c4ccc(C)cc4)c3)C2=O)cc1 do in these assays?
ELG1 repair inh: 25%; IL-1B inflam inh: -10; HT1080 IDH1KD tx: -2%; HT1080-NT tox: -5%; DT40 TDP1 CPT: 16µM*; TDP1 cell noCPT: 18µM*

How did CC(C)OP(=O)(OC(C)C)C(Nc1ccccc1)c1ccccc1C(F)(F)F (centres undefined) do in these assays?
ELG1 repair inh: -2%; IL-1B inflam inh: -12; HT1080 IDH1KD tx: -8%; HT1080-NT tox: -6%; DT40 TDP1 CPT: inconclusive; TDP1 cell noCPT: inconclusive

What do the screens show for `Cc1ccsc1C(=O)C1CCCN(Cc2cccn2-c2ccccn2)C1` (centres undefined)?
ELG1 repair inh: -3%; IL-1B inflam inh: -25; HT1080 IDH1KD tx: inconclusive; HT1080-NT tox: inconclusive; DT40 TDP1 CPT: 21µM*; TDP1 cell noCPT: inconclusive

How did CCCCCC[N+](=O)[O-] do in these assays?
ELG1 repair inh: 20%; IL-1B inflam inh: -5; HT1080 IDH1KD tx: 3%; HT1080-NT tox: 7%; DT40 TDP1 CPT: 1%; TDP1 cell noCPT: 4%

How did CC1(C)CC2CC(C)(CN2c2ncnc3ccccc23)C1 (centres undefined) do in these assays?
ELG1 repair inh: inconclusive; IL-1B inflam inh: -82*; HT1080 IDH1KD tx: inconclusive; HT1080-NT tox: inconclusive; DT40 TDP1 CPT: 8.2µM*; TDP1 cell noCPT: 9.2µM*

Results for Cc1ccc(S(=O)(=O)N2Cc3cc(N4CCOCC4)ccc3-n3nncc3C2)cc1 ?
IL-1B inflam inh: -13; HT1080 IDH1KD tx: 8%; HT1080-NT tox: 7%; DT40 TDP1 CPT: -28%; TDP1 cell noCPT: inconclusive

Results for CCCCOC(=O)c1ccc(NC(=O)c2c(O)[nH]c(=O)[nH]c2=O)cc1 ?
IL-1B inflam inh: 15; HT1080 IDH1KD tx: -3%; HT1080-NT tox: 0%; DT40 TDP1 CPT: 21%; TDP1 cell noCPT: -2%

What do the screens show for `CCCNc1nc(-c2cc(C(=O)Nc3ccccc3)on2)cc(C(C)C)n1`?
IL-1B inflam inh: -101*; HT1080 IDH1KD tx: -3%; HT1080-NT tox: -1%; DT40 TDP1 CPT: inconclusive; TDP1 cell noCPT: inconclusive

What do the screens show for `c1ccc2oc(-c3ccc4c(c3)CNCc3cnnn3-4)cc2c1`?
IL-1B inflam inh: -1; HT1080 IDH1KD tx: 27%; HT1080-NT tox: inconclusive; DT40 TDP1 CPT: inconclusive; TDP1 cell noCPT: inconclusive

Results for COc1ccc2c3c([nH]c2c1)C(C)NCC3 (centres undefined) ?
ELG1 repair inh: 0%; IL-1B inflam inh: 0; HT1080 IDH1KD tx: -1%; HT1080-NT tox: -5%; DT40 TDP1 CPT: 2.6µM*; TDP1 cell noCPT: inconclusive

Results for CCOC(=O)c1[nH]c(C)c(C(=O)N2CCC3(CC2)OCCO3)c1C ?
ELG1 repair inh: 17%; IL-1B inflam inh: -5; HT1080 IDH1KD tx: 20%; HT1080-NT tox: 8%; DT40 TDP1 CPT: -5%; TDP1 cell noCPT: -3%

How did CCN1CCN(c2ccc(N)cc2C)CC1 do in these assays?
ELG1 repair inh: 6%; IL-1B inflam inh: -7; HT1080 IDH1KD tx: -1%; HT1080-NT tox: -4%; DT40 TDP1 CPT: 12µM*; TDP1 cell noCPT: 13µM*

Results for O=C(OCC1OC(n2cnc3c(N(C(=O)c4ccccc4)C(=O)c4ccccc4)ncnc32)C(O)C1F)c1ccccc1 (centres undefined) ?
ELG1 repair inh: -17%; IL-1B inflam inh: 38; HT1080 IDH1KD tx: inconclusive; HT1080-NT tox: inconclusive; DT40 TDP1 CPT: inconclusive; TDP1 cell noCPT: inconclusive

Results for COc1ccc2c(c1)c(CCN)c(C)n2Cc1ccccc1 ?
ELG1 repair inh: 0%; IL-1B inflam inh: -52*; HT1080 IDH1KD tx: inconclusive; HT1080-NT tox: inconclusive; DT40 TDP1 CPT: inconclusive; TDP1 cell noCPT: 21µM*
